Screening results (PubChem BioAssay)
In the library only some 3.1% were active in any assay of this set; here they are far more common.
dFosB act = enhances mouse delta FosB homodimer DNA binding | P13346 | purified delta FosB, TAMRA-CDK5 oligo fluorescence polarization; percent of positive-control signal above neutral wells | activation, % at 25 µM | actives 0.99% (n = 340,000) | AID 493131;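 active = mean activation above about 17%, with every replicate also reaching it, limit read from the data, passing the limit was not always enough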
INS-1E GSIS act = GLuc luminescence reporter in INS-1E cells, primary screen for activators of glucose-dependent secretion of insulin; INS-1E GLuc reporter insulin secretion, 2-3 h; actives 0.61% (n = 370,000); activation, % at 16.6 µM;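 active = lowest replicate activation of at least 40%, so every replicate reaches that level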;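 also: 0% = median of neutral control wells and 100% = median of IBMX positive control wells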
RAD54 branch = blocks human RAD54 Holliday junction branch migration; inhibition, % at 10.4 µM; Q92698; actives 0.14% (n = 360,000); FAM/BHQ fluorescence;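 active = mean normalized replicate activity at least 40 and at least half of replicates scoring 40 or more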;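 also: 0% = median of neutral control wells and 100% = median of positive control wells; inhibitors cause a drop in the FAM fluorescence signal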
RAD52 inh = RAD52 (human) annealing inhibition; actives 0.46% (n = 360,000); recombinant RAD52 DNA annealing, FRET fluorescence; inhibition, % at 18.7 µM; P43351;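 active = every replicate showing at least 50% inhibition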
MLL AF4-AF9 inh = inhibitors of human MLL-AF4/AF9 interaction. P42568. AlphaScreen, biotin-AF4 peptide binding to FLAG-AF9. inhibition, % at 10 µM. actives 0.47% (n = 350,000). AID 651704;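 active = every replicate reaching a set inhibition limit, whatever the replicate mean, cut at about 25% in these data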;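 also: 0% = plate neutral control median and 100% = total signal loss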
Target sequence (P42568 whole entry, looked up): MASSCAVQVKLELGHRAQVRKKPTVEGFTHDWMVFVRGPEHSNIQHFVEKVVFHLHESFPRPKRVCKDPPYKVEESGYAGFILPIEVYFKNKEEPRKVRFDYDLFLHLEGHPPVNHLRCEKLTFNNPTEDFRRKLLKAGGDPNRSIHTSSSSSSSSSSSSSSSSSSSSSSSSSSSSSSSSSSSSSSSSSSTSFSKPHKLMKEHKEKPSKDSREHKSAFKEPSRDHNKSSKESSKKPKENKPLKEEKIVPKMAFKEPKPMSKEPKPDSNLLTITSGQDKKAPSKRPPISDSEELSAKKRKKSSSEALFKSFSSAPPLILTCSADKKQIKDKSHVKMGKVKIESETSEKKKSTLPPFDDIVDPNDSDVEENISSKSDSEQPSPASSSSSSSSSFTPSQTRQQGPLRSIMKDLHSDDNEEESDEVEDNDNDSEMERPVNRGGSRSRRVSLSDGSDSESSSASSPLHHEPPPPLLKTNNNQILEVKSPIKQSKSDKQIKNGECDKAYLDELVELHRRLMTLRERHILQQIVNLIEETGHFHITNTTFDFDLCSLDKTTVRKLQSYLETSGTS
DENV2 CPE rescue = protects cells from dengue virus 2 cytopathic effect. DENV2-infected cells, cytopathic effect rescue, plate reader. CPE inhibition, % at 9.99 µM. actives 1.7% (n = 350,000). AID 651640; in the data active = CPE inhibition above about 20%, passing the limit was not always enough; tested in BHK-21 cells;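 also: 0% = median of neutral control wells and 100% = median of positive control wells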
* hit, by the source's call; ! = not active in a repeat.

For C[C@@H]1CN([C@@H](C)CO)C(=O)c2ccccc2-c2ccccc2CO[C@H]1CN(C)C(=O)c1cc(Cl)cc(Cl)c1 the results were INS-1E GSIS act 3.4, RAD52 inh 3.9, MLL AF4-AF9 inh 2.8 and DENV2 CPE rescue -5.9.
For Cc1ccc2nc(-c3cccc(Br)c3)c(Cc3cccc(Cl)c3)n2c1 the results were RAD54 branch -8.9, RAD52 inh -86.6, MLL AF4-AF9 inh -1.3 and DENV2 CPE rescue 53.9*.
CCCCc1c(Cc2ccccc2)ncn1CCc1ccccc1OC was read as INS-1E GSIS act 174.3*, RAD52 inh -5.2, MLL AF4-AF9 inh 15.5 and DENV2 CPE rescue -3.1.
Screening CCCN1C[C@H](C)[C@H](OC)CN(C)C(=O)c2ccc(NC(=O)CC(F)(F)F)cc2OC[C@@H]1C returned INS-1E GSIS act 0.9, RAD52 inh -21.4, MLL AF4-AF9 inh -2.8 and DENV2 CPE rescue 33.5*.
Screening C[C@@H]1CN([C@H](C)CO)C(=O)Cc2cc(NC(=O)c3ccncc3)ccc2O[C@@H]1CN(C)Cc1ccc(Cl)c(Cl)c1 returned INS-1E GSIS act -31.2, RAD54 branch -4.8, RAD52 inh 12.5, MLL AF4-AF9 inh 3.5 and DENV2 CPE rescue 0.7.
`O=C(NC1CC1)c1cccc(NC(=O)c2cc(S(=O)(=O)N3CCOCC3)ccc2Cl)c1` gave dFosB act -6.4, INS-1E GSIS act -14.4, RAD54 branch -2.8, RAD52 inh -10.7, MLL AF4-AF9 inh 3.3 and DENV2 CPE rescue 93.8*.
For CC(C)(C)OC(=O)[C@H](Cc1ccccc1)NC(=O)c1nc[nH]c1C(=O)NCC(=O)OCc1ccccc1 the results were dFosB act -0.6, INS-1E GSIS act -0.6, RAD54 branch -0.8, RAD52 inh -0.2, MLL AF4-AF9 inh 0.7 and DENV2 CPE rescue -7.1.
Screening CC(C)C(=O)Nc1ccc2c(c1)C(=O)N(C)[C@H]1CC[C@@H](CC(=O)NCc3ccccc3)O[C@@H]1CO2 returned INS-1E GSIS act -3.9, RAD54 branch -12.5, RAD52 inh 14.8, MLL AF4-AF9 inh -13.2 and DENV2 CPE rescue 31.8*.
Screening Cc1ccc(COc2ccsc2C(=O)NN)cc1 returned dFosB act -0.3, INS-1E GSIS act -0.9, RAD52 inh -10.8, MLL AF4-AF9 inh 0.3 and DENV2 CPE rescue -14.5.
Screening COc1ccc(S(=O)(=O)N(C)C)cc1NC(=O)[C@H](Cc1ccccc1)N1C(=O)c2ccccc2C1=O returned dFosB act -3.3, INS-1E GSIS act -0.2 and RAD54 branch -1.0.
COc1ccc(NC(=O)c2sc3nc(N4CCOCC4)c4c(c3c2N)CC(C)(C)OC4)c(OC)c1 was read as dFosB act -9.7, INS-1E GSIS act 127.2*, RAD54 branch -15.2, RAD52 inh -6.7, MLL AF4-AF9 inh -2.6 and DENV2 CPE rescue 3.1.
`CCOc1ccc(CCNC(=O)CSC(=S)N2CCCC2)cc1OCC` gave dFosB act -9.9, INS-1E GSIS act 41.3*, RAD54 branch 10.2, RAD52 inh -14.7, MLL AF4-AF9 inh -2.2 and DENV2 CPE rescue -3.1.
For CC(C)NC(=O)N1[C@H](CO)[C@@H](c2ccccc2)C12CN(C(=O)Cc1cccnc1)C2 the results were INS-1E GSIS act -8.3, RAD52 inh 17.5, MLL AF4-AF9 inh -1.3 and DENV2 CPE rescue 31.4*.
`O=C(C[C@H]1CC[C@@H]2[C@H](COC[C@@H](O)CN2C(=O)Nc2ccc(C(F)(F)F)cc2)O1)NCC1CC1` gave INS-1E GSIS act -13.5, RAD54 branch 5.0, RAD52 inh 9.2, MLL AF4-AF9 inh -0.2 and DENV2 CPE rescue -6.4.
`CCC(=O)N1CCC2(CC1)Oc1ccc(F)cc1C(=O)C21CC(c2ccc(Cl)cc2)=NO1` (stereo unspecified) gave dFosB act -5.7, INS-1E GSIS act -13.1, RAD54 branch 2.5, RAD52 inh -5.4 and DENV2 CPE rescue -1.9.
`CN(C)C(=O)C[C@H]1CC[C@@H]2[C@H](COc3ccc(NC(=O)c4cnccn4)cc3C(=O)N2C)O1` gave INS-1E GSIS act 1.6, RAD54 branch 5.8, RAD52 inh -7.2, MLL AF4-AF9 inh 0.8 and DENV2 CPE rescue -5.6.
Screening C[C@@H]1CN([C@@H](C)CO)C(=O)c2cccc(NS(=O)(=O)c3ccc(Cl)cc3)c2O[C@H]1CN(C)Cc1ccc(Cl)c(Cl)c1 returned INS-1E GSIS act -17.7, RAD54 branch -7.3, RAD52 inh 11.8, MLL AF4-AF9 inh 0.3 and DENV2 CPE rescue 6.1.
Screening COc1nc(-c2ccccc2)ccc1-c1noc(-c2ccco2)n1 returned dFosB act -12.1.
CCS(=O)(=O)N1CCC2(CC1)CN(C(=O)c1cccc(F)c1)[C@H](CO)c1c2c2ccc(OC)cc2n1C was read as INS-1E GSIS act -1.7, RAD52 inh 6.0, MLL AF4-AF9 inh -0.4 and DENV2 CPE rescue 10.9.
`CC1(C)SC2c3ccccc3C(=O)N2[C@@H]1C(=O)NC1CC1` (stereo partly specified) gave dFosB act -10.1, INS-1E GSIS act 42.3*, RAD52 inh -11.5, MLL AF4-AF9 inh -2.3 and DENV2 CPE rescue -0.8.
Screening C[C@H]1CN([C@@H](C)CO)C(=O)c2cc(C#CCN(C)C)cnc2O[C@H]1CN(C)C(=O)Nc1cccc(F)c1 returned INS-1E GSIS act -5.2, RAD54 branch -23.2, RAD52 inh -20.8, MLL AF4-AF9 inh 1.6 and DENV2 CPE rescue -2.5.
Screening C[C@H](CO)N1C[C@H](C)[C@H](CN(C)S(=O)(=O)c2ccccc2)OCc2cnnn2CCCC1=O returned INS-1E GSIS act -0.2, RAD54 branch 3.5, RAD52 inh 5.3, MLL AF4-AF9 inh 2.5 and DENV2 CPE rescue 28.1*!.
Screening Cc1noc(C)c1S(=O)(=O)Nc1ccc2c(c1)CC(=O)N([C@@H](C)CO)C[C@@H](C)[C@@H](CN(C)C(=O)NC1CCCCC1)O2 returned INS-1E GSIS act -11.4, RAD54 branch 1.6, RAD52 inh -2.6, MLL AF4-AF9 inh -2.7 and DENV2 CPE rescue 15.4.
`COC(=O)[C@@]1(Cc2ccc(F)cc2)[C@H]2c3cc(C(=O)N4CCCC4)n(Cc4ccccc4)c3C[C@H]2CN1C(=O)c1ccccc1` gave INS-1E GSIS act -33.2, RAD52 inh -8.2, MLL AF4-AF9 inh 5.8 and DENV2 CPE rescue 0.2.
CC(=O)N1[C@H](CO)[C@@H](c2ccc(C3=CCCCC3)cc2)[C@@H]1CNC(=O)CN(C)C was read as INS-1E GSIS act 10.5, RAD54 branch 2.4, RAD52 inh 15.6, MLL AF4-AF9 inh 7.2 and DENV2 CPE rescue 21.7*.
`CC(NC(=O)CSc1ncccn1)c1ccc2c(c1)OCO2` (stereo unspecified) gave dFosB act -3.2, RAD54 branch 6.3, RAD52 inh 4.3, MLL AF4-AF9 inh 6.7 and DENV2 CPE rescue 4.1.
For CC(C)C#Cc1cnc2c(c1)C(=O)N([C@H](C)CO)C[C@H](C)[C@@H](CN(C)C(=O)Nc1ccccc1)O2 the results were INS-1E GSIS act -0.3, RAD54 branch 9.8, RAD52 inh 0.1, MLL AF4-AF9 inh -1.2 and DENV2 CPE rescue -6.4.
For CC(C)CC#Cc1ccc2c(c1)O[C@H](CN(C)Cc1ccccc1F)[C@H](C)CN([C@@H](C)CO)S2(=O)=O the results were INS-1E GSIS act -4.4, RAD54 branch 17.0, RAD52 inh 2.7, MLL AF4-AF9 inh 0.6 and DENV2 CPE rescue 10.2.
